# High-throughput results deposited in PubChem BioAssay by National Center for Advancing Translational Sciences (NCATS).
# Most compounds without a hit are left out; they make up all but 1.3% or so of the library.
# Giardia killer – Small Molecules that selectively kill Giardia lamblia: qHTS; 0.15% of 340,000 active; activity change, % at 7.66 µM, hits read low; Giardia lamblia trophozoite viability; in the data active = activity change below about -80%; inconclusive = between about -30% and that limit;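 note: parasites exposed to compound for two days anaerobically before the ATP read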
#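 Each well holds 100 Giardia trophozoites and compound. After two days (48 hrs) at 37 deg C in anaerobic conditions, ATP is quantified by luminescence.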
# TrxR1 inh – qHTS Assay for Inhibitors of Mammalian Selenoprotein Thioredoxin Reductase 1 (TrxR1): qHTS. recombinant rTrxR1, NADPH fluorescence consumption, selenite substrate. 1% of 390,000 active. AID 588453, 2011. Thioredoxin reductase 1, cytoplasmic (Rattus norvegicus), O89049. Potency, µM (highest dose often 114 µM), without a hit: top-dose activity change, negative = inhibition, usual class: inhibitors; note: potency is the fitted concentration of half-maximal effect; nearly all actives have a fitted effect of over 65% in size
# Target sequence (O89049 whole entry, looked up): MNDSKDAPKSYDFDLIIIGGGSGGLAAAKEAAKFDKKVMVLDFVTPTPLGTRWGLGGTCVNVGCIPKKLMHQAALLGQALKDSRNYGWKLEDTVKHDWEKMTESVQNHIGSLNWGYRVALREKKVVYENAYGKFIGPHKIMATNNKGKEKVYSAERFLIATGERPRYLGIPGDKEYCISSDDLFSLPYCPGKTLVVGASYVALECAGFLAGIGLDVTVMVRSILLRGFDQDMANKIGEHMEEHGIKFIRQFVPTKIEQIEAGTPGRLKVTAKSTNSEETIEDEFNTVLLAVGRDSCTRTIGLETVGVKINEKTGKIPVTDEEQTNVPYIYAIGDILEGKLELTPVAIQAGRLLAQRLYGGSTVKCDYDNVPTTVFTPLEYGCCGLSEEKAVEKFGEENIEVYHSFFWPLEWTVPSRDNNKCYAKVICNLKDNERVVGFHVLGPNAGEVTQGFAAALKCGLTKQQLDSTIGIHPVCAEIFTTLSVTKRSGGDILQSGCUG
#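 Rat TrxR1 (90 nM in the dispensed reagent) was pre-reduced with 400 uM NADPH for 5 min at room temperature, then incubated with compound for 15 min. After 400 uM selenite was added, NADPH fluorescence (Ex 340/Em 450 nm) was followed for 8 min.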
# TrxR1 substrate – qHTS Assay for Substrates of Mammalian Selenoprotein Thioredoxin Reductase 1 (TrxR1): qHTS; Potency, µM (top dose mostly 114 µM), without a hit: top-dose activity change, negative = substrate turnover; purified TrxR1 substrate turnover, NADPH consumption readout; Thioredoxin reductase 1, cytoplasmic (Rattus norvegicus), O89049; 0.01% of 390,000 active; note: potency is the fitted concentration of half-maximal effect; nearly all actives have a fitted effect of over 50% in size
#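 Rat TrxR1, dispensed at 90 nM, was prereduced with 400 uM NADPH (final) for 5 min at ~22 deg C, then incubated with compound 15 min before 400 uM selenite. A first-read NADPH fluorescence drop versus no-compound background flagged substrates.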
# KAT2A inh – qHTS Assay for Inhibitors of GCN5L2; Histone acetyltransferase KAT2A (Homo sapiens), Q92830; GCN5L2 HAT assay, ThioGlo1 CoA-SH fluorescence; Potency, µM (top dose mostly 58.9 µM), without a hit: at the top dose activity change, negative = inhibition, actives largely listed as inhibitors; 0.21% of 390,000 active; AID 504327, 2011; note: potency is the fitted concentration of half-maximal effect
#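 Preincubate 20nM GCN5L2 with compound 15 min, RT → add 50uM ThioGlo1 + 75uM H3(1-25) + 70uM acetyl-CoA → read fluorescence 0 and 20 min. Primary qHTS; fluorescent artifacts likely.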
# Pin1 inh – qHTS Assay to Find Inhibitors of Pin1. Pin1 FP peptide displacement, HiFluor488, 10 min. Peptidyl-prolyl cis-trans isomerase NIMA-interacting 1 (Homo sapiens), Q13526. 0.009% of 390,000 active. AID 504891, 2011. Potency, µM (highest dose often 115 µM), inactives show at the top dose activity, negative = inhibition, hits mostly inhibitors; active = well fitted inhibition curve with a large enough effect in the polarisation, with a control signal flat, not every such curve was filed as active; inconclusive = small, poorly fitted or top-dose-only effect, or effect the other way, or a change in a side signal; inactive = no such curve, though single readings can be large or run the other way; the % refers to the polarisation; note: potency is the fitted concentration of half-maximal effect
# Target sequence (Q13526 whole entry, looked up): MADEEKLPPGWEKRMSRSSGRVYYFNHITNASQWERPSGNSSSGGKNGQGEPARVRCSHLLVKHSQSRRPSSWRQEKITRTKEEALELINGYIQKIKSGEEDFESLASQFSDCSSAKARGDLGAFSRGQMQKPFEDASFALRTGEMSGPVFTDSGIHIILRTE
# GALK inh – qHTS Assay for Inhibitors of Human Galactokinase (GALK) | Purified GALK, Kinase-Glo residual ATP luminescence | Potency, µM (titrated, usually from 57.5 µM), inactives show top-dose activity change, negative = inhibition, hits mostly inhibitors | 0.007% of 270,000 active | AID 1868, 2009; note: potency is the fitted concentration of half-maximal effect
#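 Kinase-Glo Plus luminescence measured ATP left after a 1 h room-temperature reaction. The reaction used 5 nM GALK, 100 uM galactose and 35 uM ATP at pH 8.0 (20 mM HEPES, 5 mM MgCl2, 60 mM NaCl, 1 mM DTT, 0.01% BSA).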
# * marks the source's active call; other numbers are inactive results; ? = inconclusive; . = no result given; [ ] = remark or other dose. Unless noted, calls come from the whole dose curve; as a rule, active = well fitted curve in the direction sought with a large enough effect; inconclusive = small, poorly fitted or top-dose-only effect, or another doubt; inactive = no such curve, though single readings can be large; an effect the other way counts as inactive or inconclusive. % is set by controls: 0 for no effect and ±100 for the full control effect.
SMILES,Giardia killer,TrxR1 inh,TrxR1 substrate,KAT2A inh,Pin1 inh,GALK inh
COc1cc(OC)cc(C(=O)Nc2ccc(NC(=O)c3ccco3)c(C)c2)c1,-1.5,25.1µM*,-3.3%,-4.7%,20.8%,18.4%
COc1ccc(C2=NN(c3ccc(C=O)cc3)C(c3ccccc3)C2)cc1 (stereo not given),-8.7,-11.7%,30.7%,-17.0%,48.8%,-1.8%
CC(C)[C@H](NC(=O)[C@H](CC(=O)O)NC(=O)CNC(=O)[C@@H](N)CCCN=C(N)N)C(=O)O,.,.,.,-7.2%,.,.
COc1ccccc1CCNC(=O)C(=O)NCC(c1cccs1)S(=O)(=O)c1cccs1 (stereo not given),.,12.1%[57.1 µM],-3.4%[57.1 µM],-1.2%,?,.
CCOC(=O)C1CCN(c2ncc(-c3ccc4c(c3)OCCCO4)s2)CC1,.,.,.,.,-2.1%,.
N#C/C(=C\c1c[nH]c2ccccc12)C(=O)c1ccc(O)c(O)c1,.,9.8%[57.1 µM],8.0%[57.1 µM],-10.4%,.,.
Cc1ccc(/C=C/C(=O)c2ccccc(=O)c2O)c(C)c1,9.5,-66.8%,1.3%[57.1 µM],-15.4%,29.9%,.
CC(C)(C)C(=O)O/N=C(\N)c1ccc([N+](=O)[O-])s1,-20.4,2.8%,-5.5%,-2.1%,-2.3%,-2.2%
COc1ccc(C2Nc3ccccc3C(=O)N2Cc2ccccc2)cc1COc1cccc(Cl)c1 (stereo not given),.,.,.,.,18.8%,.
COC(=O)N1C(=O)[C@@](CC(C)C)(c2ccccc2)N1C(=O)OC,.,.,.,3.0%,.,.
O=C(CNc1ccc2ccccc2c1)N/N=C/c1ccc(C(=O)O)cc1,-1.0,8.3%,-0.5%,0.1%,?,3.1%
O=C1/C(=C/N(C(=O)c2ccco2)c2ccc(Br)cc2)Sc2ccccc21,-14.8,14.1µM*,-3.8%,-3.5%,22.8%,2.7%
Oc1c(C(Nc2ccccn2)c2cccnc2)cc(Cl)c2cccnc12 (stereo not given),8.6,12.6µM*,-7.5%,-4.3%,-1.4%,3.0%
CCOC(=O)c1sc(N2C(=O)C(O)=C(C(=O)c3ccco3)C2c2ccco2)nc1C (stereo not given),-2.6,31.6µM*,-9.3%,-11.0%,-6.9%,-5.9%
COc1ccc(/C=C2\N=C(C)OC2=O)cc1OC,29.1,39.8µM*,-14.6%,1.3%,-6.4%,-3.1%
O=C(O)Cc1ccc2ccc3ccccc3c2c1,-1.6,15.4%,10.0%,.,-2.5%,.
CN(C)C(=O)n1nnnc1Cc1ccc(-c2ccccc2)cc1,.,.,.,1.7%,.,.
CC(=O)N(C)c1ccc(/C=C2\C=Cc3ccccc32)cc1,.,?,-4.1%,.,.,.
Cc1ccccc1S(=O)(=O)Cc1ccc(C(=O)N(C)C2CCCCC2)o1,8.3,56.2µM*,3.8%,-16.3%,4.6%,-6.1%
CC(C)CC(=O)Nc1ncc([N+](=O)[O-])s1,-93.0*,-14.7%,-7.5%,-2.4%,3.4%,4.6%
CS(=O)(=O)c1ncc(Cl)c(C(=O)N2CCN(c3cccc(Cl)c3)CC2)n1,?,0.891µM*,1.0%,-14.7%,7.5%,.
Cn1c(N)c(C(=O)COC(=O)c2cc(-c3ccco3)nc3ccccc23)c(=O)n(C)c1=O,-2.3,12.6µM*,29.8%[57.1 µM],-26.1%,.,.
COc1ccc(C(=O)CCN2CCN(c3ccccc3F)CC2)cc1,1.5,1.58µM*,3.9%,-8.1%,-7.4%,1.6%
CC1=CN2C(=N)/C(=C/c3ccc([N+](=O)[O-])o3)C(=O)N=C2S1,-8.1,2.51µM*,-16.5%,24.4%,?,2.9%
Cc1c(P(=S)(c2ccccc2)c2ccccc2)c2ccccc2n1CCCc1ccccc1,.,.,.,.,-3.2%,.
SMILES,Giardia killer,TrxR1 inh,TrxR1 substrate,KAT2A inh,Pin1 inh,GALK inh
CC(=O)N1c2ccc(S(=O)(=O)N3CCN(c4ccc(C)cc4C)CC3)cc2CC1C (stereo not given),.,10.8%,-2.1%,6.6%,-0.5%,.
Cc1ccc2c(c1)[nH]c1c(=O)n(CCC3=CCCCC3)cnc12,.,.,.,2.51µM*,.,1.2%
CCNc1ncc2ncc(=O)n(Cc3ccc(F)cc3)c2n1,.,.,.,-25.4%,.,.
Oc1c(C(Nc2ccccn2)c2ccccc2)ccc2cccnc12 (stereo not given),.,50.1µM*,-4.2%,.,.,.
CCOC(=O)N1C(=O)[C@@](CC)(c2ccccc2)N1C(=O)OCC,12.0,2.24µM*,-8.9%,1.3%,6.1%,.
O=C(CCN1CCC(c2ccccc2)C1)c1ccccc1 (stereo not given),-12.8,?,5.7%[2.29 µM],-5.5%,1.7%,1.5%
O=C(Nc1cccc2cccnc12)C(Cl)(Cl)Cl,-8.5,28.2µM*,-0.4%,.,2.2%,.
O=C1S/C(=C/c2ccc(N3CCOCC3)o2)C(=O)N1Cc1c(F)cccc1Cl,-4.9,8.91µM*,-9.9%,-12.8%,?,-1.8%
Nc1c(S(=O)(=O)O)cc(NC(=O)c2ccccc2)c2c1C(=O)c1ccccc1C2=O,8.8,7.2%,-2.3%,-17.3%,.,-2.2%
NC(=O)CN1CCCN(S(=O)(=O)c2ccc(Br)cc2)CC1,3.9,20µM*,16.2%,-6.0%,0.3%,1.4%
Nc1c(S(=O)(=O)O)cc(Nc2cccc3ccccc23)c2c1C(=O)c1ccccc1C2=O,.,.,.,12.6µM*,.,.
COc1ccc(C2(CNC(=O)/C=C/c3ccco3)CCCC2)cc1OC,-6.8,3.55µM*,5.0%,?,18.2%,1.6%
CNC(=O)COC(=O)c1cc(-c2ccco2)nc2ccccc12,22.2,10µM*,1.3%[57.1 µM],-26.7%,?,-2.1%
Cc1ccc(-n2ncc3c(=O)n(CC(N)=O)cnc32)cc1C,17.8,21.7%,10.0%,3.98µM*,0.1%,3.1%
Cc1oc(-c2ccccc2)nc1CS(=O)CC(=O)NC1CCCCCC1 (stereo not given),-4.0,31.6µM*,-15.5%,3.1%,-1.5%,1.9%
Cc1cc(C)cc(NC(=O)CN2CCCN(S(=O)(=O)c3ccc(Br)s3)CC2)c1,0.3,?,-8.6%,-7.9%,16.0%,-0.1%
O=C(O)c1cccc(-n2cccc2/C=C/[N+](=O)[O-])c1,-17.0,10µM*,5.6%,-25.6%,?,3.6%
N#C/C(=C\c1ccco1)C(=O)NCc1ccccc1,-3.1,21.9%,0.7%,-4.3%,-8.5%,-0.8%
O=C(/C=C/c1ccco1)Nc1sc2c(c1C(=O)O)CCC2,-10.8,?,-12.5%,?,?,0.7%
CCOc1ccccc1N1CSC2=C(C#N)C(c3c(OC)ccc4ccccc34)CC(=O)N2C1 (stereo not given),-5.2,?,2.4%[57.1 µM],28.2µM*,17.1%,0.4%
